Measurements: PubChem BioAssay (EPA / NIEHS)
The source made the active and inactive calls. The calls were made as follows: active = hit-call score of the fitted dose curve at least 0.9, where 1 is the maximum; inactive = score below 0.9.

Test: ATG_Sox_CIS: Attagene CIS-FACTORIAL HepG2 Assay for human SRY-box transcription factor (SOX) (AID 2282960)
Conditions: HepG2 Attagene cis-factorial SOX reporter, mRNA; actives raise or lower the signal
Method: ATG_CIS is a cell-based, multiplexed-readout assay that uses HepG2, a human liver cell line, with measurements taken at 24 hours after chemical dosing in a 24-well plate.ATG_Sox_CIS is one of 52 assay component(s) measured or calculated from the ATG_CIS assay. It is designed to make measurements of mRNA induction, a form of inducible reporter, as detected with fluorescence intensity signals by Reverse transcription polymerase chain reaction (RT-PCR) and Capillary electrophoresis technology.Data from the assay component ATG_Sox_CIS was analyzed into 1 assay endpoint. This assay endpoint, ATG_Sox_CIS, was analyzed with bidirectional fitting relative to DMSO as the negative control and baseline of activity. Using a type of inducible reporter, measures of mRNA for gain or loss-of-signal activity can be used to understand the reporter gene at the transcription factor-level as they relate to the gene SOX1. Furthermore, this assay endpoint can be referred to as a primary readout, because this assay has produced multiple assay endpoints where this one serves a reporter gene function. To generalize the intended target to other relatable targets, this assay endpoint is annotated to the dna binding intended target family, where the subfamily is HMG box protein.
Human liver HepG2 cells are transiently transfected with multiple reporter transcription units (MRTUs) in 6-well plates using FuGene 6 reagent (Roche; 3 ml FuGene/1 mg DNA). The MRTU constructs are regulated by a cis-regulating element (promoter). […] A major difference between the CIS and TRANS system is that in CIS activities of endogenous TFs are measured, whereas the TRANS assay evaluates changes in activities of exogenous, chimeric NR-Gal4 proteins. […] At the end of 24 hour incubation, total RNA was isolated using TriZol reagent (Invitrogen). The isolated RNA is then reverse-transcribed using oligo(dT) primer and Mo-MLV reverse transcriptase (Invitrogen) with DNAse I (Ambion) treatment for 30 min. The one-tenth of the produced cDNA was amplified by PCR using Taq DNA polymerase (Invitrogen) and two reporter sequence-specific primers. The PCR products were fluorescently labeled by primer extension with 6-arboxyfluorescein (6-FAM) 5'-labeled reporter sequence-specific primer (2 min at 95 C, 20 s at 68 C and 10 min at 72 C) and these products were digested with 5U of HpaI (New England Biolabs) for 2h at 37 C. The fragments were purified using Qiaquick PCR columns (Qiagen), analyzed on an ABI 3130xL genetic analyzer (Applied Biosystems) with peak positions identified by using a set of X-rhodamine (ROX)-labeled MapMarker1000 molecular weight standards (BioVentures). The raw capillary electrophoresis data was processed using Attagraph software (Attagene).

outcome, inactive:
CC(C)C1CCC(O)CC1 (stereo not given), C=CC(=O)OCCOCCOCC, O=C1CCc2ccccc2O1, Nc1ccc(F)c([N+](=O)[O-])c1, O=CCCc1ccccc1, O=[N+]([O-])c1ccc(Nc2ccc(Nc3ccccc3)c(S(=O)(=O)O)c2)c([N+](=O)[O-])c1, CN(C)CCCN, CCCCCCOC(=O)CC, O=C(O)CN(CCN(CC(=O)O)CC(=O)O)CCN(CC(=O)O)CC(=O)O, CC1(CO)CN(c2ccccc2)NC1=O (stereo not given), CCc1c(C)cc(N)c(CC)c1N, COc1ccc(Nc2ccccc2)c(C)c1, C[C@H]1C[C@@H]2[C@H]([C@@H](O)C[C@@]3(C)[C@H]2CC[C@]3(O)C(=O)CO)[C@@]2(C)C=CC(=O)C=C12, NCCCCCCN, Cc1c(Cl)c(=O)oc2cc(O)ccc12, COc1nc(C)nc(N)n1, COc1ccnc(CS(=O)c2nc3cc(OC(F)F)ccc3[nH]2)c1OC (stereo not given), CCCCc1ccc(N)cc1, CSc1nc(NC2CC2)nc(NC(C)(C)C)n1, COC(C(=O)O)c1ccccc1 (stereo not given), CCCC1CCC(=O)O1 (stereo not given), CCCCCCCCCC=O, CC1=CC(=O)NS(=O)(=O)O1, CC(=O)[C@H]1CC[C@H]2[C@@H]3CC=C4C[C@@H](O)CC[C@]4(C)[C@H]3CC[C@]12C, CCCCCCCCCOC(C)=O, O=C(O)c1cccc([N+](=O)[O-])c1, C=C(C)C(=O)OCCOC(=O)CC(C)=O, Cc1ccc2ccccc2n1, C=CC(=O)NCOCC(C)C, O=C(O)c1cn(C2CC2)c2cc(N3CCNCC3)c(F)cc2c1=O, CCCCCCC#CC(=O)OC, CC(C)(Oc1ccc(CCNC(=O)c2ccc(Cl)cc2)cc1)C(=O)O, COc1ccc(OC)c(OC)c1, CC(C)=CCO, CC(CCO)CCc1ccccc1 (stereo not given), OCCCCCO, COC(=O)c1ccc(C)cc1, Cc1cccc(C)c1[N+](=O)[O-], CC(=O)c1c(C)cc(C(C)(C)C)cc1C

AC50, active:
O=Cc1ccc(Cl)c([N+](=O)[O-])c1 109 µM
